{"source": "PubChem BioAssay (NCI)", "note": "The panel holds about 79,000 compounds, 15% with a hit somewhere; the sample as a whole holds those more often. A number with no mark means an inactive call. Calls of active or inactive are those of the source. Rule as the data show it: active = growth inhibition above about 70%; inactive = the rest."}
{"test": "NCI Yeast Anticancer Drug Screen. Data for the cln2 rad14 strain (AID 165);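 also: 0% = growth equal to vehicle treated cultures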", "conditions": "S. cerevisiae cln2 rad14 strain, at 50.0 µM, active compounds read high", "procedure,_shortened": "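Readout is yeast growth inhibition versus vehicle-treated controls, using a strain with cln2 and rad14 alterations exposed to compound.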"}
{"compound": "COc1ccc(CN2CCCN(Cc3ccc(OC)cc3OC)C2c2ccc(N(CCCl)CCCl)cc2)c(OC)c1", "growth inhibition": "30.3%"}
{"compound": "[Cl][Pt+2][Cl].[NH-]c1ccc([N+](=O)[O-])cc1[NH-]", "growth inhibition": "54.6%"}
{"compound": "O=C(Oc1ccc(S(=O)(=O)F)cc1F)c1ccccc1Cl", "growth inhibition": "99% (active)"}
{"compound": "Oc1c(I)cc(I)cc1I", "growth inhibition": "-32.6%"}
{"compound": "CCCCCCCCCCCCCCCC[N+](C)(C)CCOS(C)(=O)=O", "growth inhibition": "86.5% (active)"}
{"compound": "CN(C)CC1(N)C(=O)NC(=O)NC1=O", "growth inhibition": "43.6%"}
{"compound": "CC1=C(O)C(=O)C=C2C1=CC=C1[C@@]2(C)CC[C@@]2(C)[C@@H]3C[C@](C)(C(=O)O)CC[C@]3(C)CC[C@]12C", "growth inhibition": "91% (active)"}
{"compound": "CCC[CH2][Sn]([CH2]CCC)([N]=C=S)[N]=C=S", "growth inhibition": "97.3% (active)"}
{"compound": "O=C(C[n+]1ccccc1)C1CCc2ccccc2C1", "note": "(stereo not given)", "growth inhibition": "39%"}
{"compound": "[Cl][Pt][Cl].c1ccc([AsH](CC[AsH](c2ccccc2)c2ccccc2)c2ccccc2)cc1", "growth inhibition": "98.6% (active)"}
{"compound": "COc1cc(/C=C\\[N+](=O)[O-])ccc1O", "growth inhibition": "99% (active)"}
{"compound": "Cc1sc(Cc2ccccc2)nc1-c1ccc(N=Cc2ccc(N(CCCl)CCCl)cc2)cc1", "growth inhibition": "93.6% (active)"}
{"compound": "CC1(C)C2CCC([CH2][Hg][Cl])C1C2", "note": "(stereo not given)", "growth inhibition": "99% (active)"}
{"compound": "CC12C(=O)C=CCC1=CCC1C2CCC2(O)C(=O)OC3(C)C4CC5(C)C(COC16OC23C5C6=O)C(=O)O4", "note": "(stereo not given)", "growth inhibition": "30.4%"}
{"compound": "O=C(CBr)OCC(Br)CBr", "note": "(stereo not given)", "growth inhibition": "98.8% (active)"}
{"compound": "S=c1[nH]c2ccccc2s1.[Pb]", "growth inhibition": "64.2%"}
{"compound": "O=[N+]([O-])c1ccc(C(Br)Br)cc1", "growth inhibition": "98.6% (active)"}
{"compound": "CC(C)(C)[Si](OC(=O)N(CCCl)CCCl)(c1ccccc1)c1ccccc1", "growth inhibition": "68.4%"}
{"compound": "CCCCCCCC[N+]12CN3CN(CN(C3)C1)C2", "growth inhibition": "30.4%"}
{"compound": "CC(C=O)[Se]c1ccccc1", "note": "(stereo not given)", "growth inhibition": "48.6%"}
{"compound": "CCOP(=O)(N=Nc1cccnc1)OCC", "growth inhibition": "59.8%"}
{"compound": "COc1cc(/C=C/c2ccc(OC)c(O)c2)cc(OC)c1", "growth inhibition": "98.2% (active)"}
{"compound": "ClC1CCCCC1[Se](Cl)(Cl)C1CCCCC1Cl", "note": "(stereo not given)", "growth inhibition": "97.9% (active)"}
{"compound": "C/C(=N/NC(N)=S)c1ccc(Cl)cc1", "growth inhibition": "92.5% (active)"}
{"compound": "O=C(Nc1ccccc1)c1cc([N+](=O)[O-])ccc1O.[Ni]", "growth inhibition": "33.5%"}
{"compound": "CC1(C)N=C(N)N=C(N)N1c1ccc(OCCCCNC(=O)Nc2ccc(S(=O)(=O)F)cc2)c(Cl)c1", "growth inhibition": "97.3% (active)"}
{"compound": "Nc1nc(N)c(-c2ccc(Cl)c(Cl)c2)c(COc2ccc(CNC(=O)Nc3cccc(S(=O)(=O)F)c3)cc2Cl)n1", "growth inhibition": "-4.6%"}
{"compound": "CC(=O)[O-].CC(=O)[O-].O=C(N/N=C/c1cc(Cl)cc(Cl)c1[OH2+])c1ccncc1.[Co+2]", "growth inhibition": "26.4%"}
{"compound": "CC(Br)C(=O)C(CCN(C)C)(c1ccccc1)c1ccc(Br)s1", "note": "(stereo not given)", "growth inhibition": "80.6% (active)"}
{"compound": "[N-]=[N+]=NC1(N=[N+]=[N-])C(=O)NN=C(c2ccccc2)C1=O", "note": "(stereo not given)", "growth inhibition": "86.8% (active)"}
{"compound": "NC(=O)c1cc([N+](=O)[O-])c(Cl)c([N+](=O)[O-])c1Cl", "growth inhibition": "90.3% (active)"}
{"compound": "Nc1nc(N)c(-c2ccc(Cl)c(Cl)c2)c(CCc2ccc(CNC(=O)c3cccc(S(=O)(=O)F)c3)cc2)n1", "growth inhibition": "54.6%"}
{"compound": "CCOC(=O)C(Cl)Cl", "growth inhibition": "-39.8%"}
{"compound": "C1=C[N-]c2c3c(ccc2=C1)=CC=C[N-]3.C1=C[N-]c2c3c(ccc2=C1)=CC=C[N-]3.F[P-](F)(F)(F)(F)F.[Cu+2]", "growth inhibition": "98.8% (active)"}
{"compound": "CCCCCCCCCCC(=O)O.[Pb]", "growth inhibition": "14.2%"}
{"compound": "CN(Cc1ccccc1)CC(O)c1cccc(I)c1", "note": "(stereo not given)", "growth inhibition": "31.6%"}
{"compound": "CCOc1c(Br)cc(N=Cc2ccc(N(CCCl)CCCl)c(OC)c2)cc1Br", "growth inhibition": "44.4%"}
{"compound": "COC(=O)C1ON(c2ccccc2)C2c3ccccc3-c3ccccc3C12", "note": "(stereo not given)", "growth inhibition": "50%"}
{"compound": "COc1ccccc1C(Cc1ccc(N2C(N)=NC(N)=NC2(C)C)cc1)C(=O)Nc1ccc(S(=O)(=O)F)cc1", "note": "(stereo not given)", "growth inhibition": "55.4%"}
{"compound": "O=[N+]([O-])c1cc([N+](=O)[O-])c(Cl)s1", "growth inhibition": "99.3% (active)"}
